This is an account of results in PubChem BioAssay (NCI).

Test in all cases: NCI-60 one-dose screen, 48 h (100 = growth as untreated, 0 = no growth, -100 = all killed)
The subject of test [1] is HCT-15 colon.
The test system of test [2] is HT29 colon.
For test [3], the system named is SNB-75 CNS.
Test [4] concerns SNB-19 CNS. To be noted: 10 µM unless noted.
Test [5] relates to U251 CNS.
Test [6] concerns PC-3 prostate.
Test [7] has as its system SK-MEL-5 melanoma.
Test [8] concerns UACC-62 melanoma.
In test [9] the test system is LOX IMVI melanoma.
The test system of test [10] is SK-MEL-28 melanoma. The conditions noted are these: 10 µM unless noted.
Test [11] deals with SK-MEL-2 melanoma. The conditions noted are these: 10 µM unless noted.
Test [12] deals with EKVX NSCLC.
The subject of test [13] is SN12C renal. To be noted: 10 µM unless noted.
Test [14] deals with UO-31 renal.
Test [15] deals with TK-10 renal.
The test system of test [16] is ACHN renal.
Test [17] deals with CAKI-1 renal.
Test [18] relates to A498 renal.
Test [19] deals with HL-60(TB) leukemia.
The test system of test [20] is CCRF-CEM leukemia.

Structures are written as SMILES. Values joined by “and” are separate entries in the source; they are usually repeats but may differ in a detail not shown here. Equal entries are not always repeated. About 83,000 compounds went through this panel and 20% of them were active in at least one assay; those are over-represented in the sample as a whole.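 Compound tested at a single concentration for 48 hours in 96-well plates; a percent growth value below 10 was scored as active.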 A number with no mark means an inactive call. Active and inactive are the calls of the source.

On to `COc1ccn(C)c(=O)c1C#N`, for which the growth was 101% in test [1] (10 µM unless noted); 78.8% in test [2] (10 µM unless noted); 114% in test [3] (10 µM unless noted); 109% in [4]; 92% in [5] (10 µM unless noted); 94.7% in [6] (10 µM unless noted). The growth in test [7] (10 µM unless noted) was 98%; in test [8] (10 µM unless noted) it was 95.9%; in test [9] (10 µM unless noted), 97%; in [10], 106%; in test [11], 72.9%; in test [12] (10 µM unless noted), 105%. In addition, the growth in test [13] was 105%; in test [14] (10 µM unless noted) it was 87.2%; in test [15] (10 µM unless noted), 78.5%; in test [16] (10 µM unless noted), 102%; in [17] (10 µM unless noted), 100%; in [18] (10 µM unless noted) it was 86.2%. Further, the growth was 104% in test [19] (10 µM unless noted) and 120% in [20] (10 µM unless noted).
Turning to `CCCC(C)SP(=S)(SC(C)CCC)SC(C)CCC` (stereo not drawn), the growth in test [1] (10 µM unless noted) was 103%; in [2] (10 µM unless noted), 100%; in [3] (10 µM unless noted) it was 106%; in test [4], 108%; in [5] (10 µM unless noted) it was 103%; in [6] (10 µM unless noted) it was 99.8%. Moreover, the growth in [7] (10 µM unless noted) was 91.9%; in test [8] (10 µM unless noted), 101%; in test [9] (10 µM unless noted), 93.6%; in test [10], 107%; in test [11], 107%; in [12] (10 µM unless noted), 96.7%. For the same compound, the growth was 108% in test [13]; 93% in test [14] (10 µM unless noted); 104% in [15] (10 µM unless noted); 113% in test [16] (10 µM unless noted); 104% in test [17] (10 µM unless noted); 113% in test [18] (10 µM unless noted). Also, the growth was 106% in test [19] (10 µM unless noted) and 103% in test [20] (10 µM unless noted).
With `CSc1cc(/C=C(\C)[C@@H]2C[C@@H]3O[C@]3(C)CCC[C@H](C)[C@H](O)[C@@H](C)C(=O)C(C)(C)[C@@H](O)CC(=O)O2)n(CCNC(=O)OC(C)(C)C)n1`, the growth in test [1] (10 µM unless noted) was 37.1%; in [2] (10 µM unless noted) it was 28.2%; in [3] (10 µM unless noted), 43.9%; in test [4], 70.4%; in test [5] (10 µM unless noted) it was 67.2%; in test [6] (10 µM unless noted) it was 39%. For the same compound, the growth in test [7] (10 µM unless noted) is 38.4%; in [8] (10 µM unless noted), 43.8%; in [9] (10 µM unless noted), 51.1%; in test [10] it was 79%; in test [11] it was 75.6%; in [12] (10 µM unless noted), 78.3%. The growth was 84% in [13]; 55.5% in test [14] (10 µM unless noted); 76.8% in test [15] (10 µM unless noted); 77.8% in test [16] (10 µM unless noted); 46.4% in [17] (10 µM unless noted); 56.6% in [18] (10 µM unless noted). In addition, the growth is 8.76% (active) in test [19] (10 µM unless noted) and 63.9% in [20] (10 µM unless noted).
In the case of `O=C(O)CCCc1ccc(N(CCCl)CCCl)cc1`, the growth in [1] (10 µM) is 86.1% and 95.5%; in [1] (75 µM), 46.3%; in test [2] (10 µM), 85.7% and 74.5%; in test [2] (75 µM), 45.2%; in [3] (10 µM), 88.9% and 90.1%; in [3] (75 µM), 3.53% (active). In addition, the growth in test [5] (10 µM) was 85.1% and 84%; in test [5] (75 µM) it was 30%; in [6] (10 µM), 85.3% and 64.5%; in test [6] (75 µM) it was 45.3%; in [7] (10 µM), 93% and 88.4%; in test [7] (75 µM) it was 38.6%. Further, the growth in test [8] (10 µM) is 82.7% and 78.8%; in [8] (75 µM) it was 28.6%; in test [9] (10 µM), 83.1% and 80.2%; in [9] (75 µM), 26.7%; in test [10] it was 99.3%; in test [12] (10 µM), 101%. For the same compound, the growth in test [12] (75 µM) is 82.2%; in test [14] (10 µM), 83.4% and 89.5%; in test [14] (75 µM), 28.8%; in [15] (10 µM), 102%; in [15] (75 µM), 84.6%; in [16] (10 µM) it was 72.4% and 38.8%. The growth in [16] (75 µM) is -12.3% (active); in [17] (10 µM), 57.9% and 34.2%; in [17] (75 µM) it was -12.5% (active); in test [18] (10 µM), 115% and 99.6%; in test [18] (75 µM), 68.5%; in test [19] (10 µM), 19.6%. Moreover, the growth in test [19] (75 µM) is 3.35% (active); in test [20] (10 µM) it was 71.9% and 46.6%; in [20] (75 µM), -7.66% (active).
Regarding `C=CCOC(=O)C(Br)CC` (stereo not drawn), the growth was 108% in test [1] (10 µM unless noted); 110% in test [2] (10 µM unless noted); 97.1% in test [3] (10 µM unless noted); 109% in [4]; 101% in [5] (10 µM unless noted); 95% in [6] (10 µM unless noted). The growth was 99.3% in test [7] (10 µM unless noted); 98.8% in test [8] (10 µM unless noted); 95.8% in [9] (10 µM unless noted); 110% in [10]; 106% in test [11]; 107% in test [12] (10 µM unless noted). Besides, the growth in [13] is 111%; in test [14] (10 µM unless noted) it was 94.6%; in test [15] (10 µM unless noted), 103%; in test [16] (10 µM unless noted), 100%; in [17] (10 µM unless noted), 101%; in test [18] (10 µM unless noted) it was 90.4%. For the same compound, the growth was 101% in test [19] (10 µM unless noted) and 107% in test [20] (10 µM unless noted).
On to `O=NN1CCCCC1`, for which the growth was 106% in test [1] (10 µM unless noted); 103% in test [2] (10 µM unless noted); 82.6% in [3] (10 µM unless noted); 97.8% in test [4]; 111% in test [5] (10 µM unless noted); 110% in test [6] (10 µM unless noted). The growth in [7] (10 µM unless noted) is 106%; in test [8] (10 µM unless noted), 97.1%; in test [9] (10 µM unless noted) it was 100%; in [10], 110%; in [11], 105%; in test [12] (10 µM unless noted), 126%. Besides, the growth in [13] was 98.7%; in [14] (10 µM unless noted) it was 98.8%; in [15] (10 µM unless noted), 110%; in test [16] (10 µM unless noted), 101%; in test [17] (10 µM unless noted), 107%; in test [18] (10 µM unless noted) it was 88.1%. Besides, the growth in [19] (10 µM unless noted) is 110%; in test [20] (10 µM unless noted), 104%.
